The text below walks through data of PubChem BioAssay (NCI).

Experiment in all cases: NCI-60 one-dose screen, 48 h (100 = growth as untreated, 0 = no growth, -100 = all killed)
Conditions in all cases: 10 µM unless noted

The test system of assay [1] is SK-MEL-2 melanoma.
Assay [2] concerns EKVX NSCLC.
Assay [3] has as its system SN12C renal.
Assay [4] concerns UO-31 renal.
In assay [5] the test system is TK-10 renal.
The subject of assay [6] is ACHN renal.
Assay [7] deals with CAKI-1 renal.
The test system of assay [8] is A498 renal.
In assay [9] the test system is CCRF-CEM leukemia.
In assay [10] the test system is MOLT-4 leukemia.
Assay [11] relates to SR leukemia.
Assay [12] relates to RPMI-8226 leukemia.
In assay [13] the test system is OVCAR-8 ovarian.
The test system of assay [14] is OVCAR-5 ovarian.
Assay [15] relates to OVCAR-4 ovarian.
The subject of assay [16] is SK-OV-3 ovarian.
For assay [17], the system named is IGROV1 ovarian.
Assay [18] relates to OVCAR-3 ovarian.
For assay [19], the system named is NCI/ADR-RES ovarian.
Assay [20] deals with HS 578T breast.

About 83,000 compounds went through this panel and 20% of them were active in at least one assay; those are over-represented in the sample as a whole.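 Results are percent growth after 48 hours of single-concentration exposure. 100 means growth as in untreated cells, lower positive values show inhibition; negative values down to -100 show cell death.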 A number with no mark means an inactive call. Activity calls are given as the source filed them. How the source made its calls: active means growth percent below 10; inactive means the rest.

As to `COc1ccc(-n2nc(C)c3c(Nc4ccc(NC(=O)Nc5cc(C(F)(F)F)ccc5F)cc4)ncnc32)cc1`, the growth in [1] was 25%; in assay [2], 24.1%; in assay [3] it was 44.9%; in [4], 16%; in [5], 47.5%; in assay [6] it was 25.3%. In addition, the growth in assay [7] is 4.88% (active); in assay [8] it was 56.5%; in [9], 38.4%; in [10], 39.3%; in [11], 28.4%; in [12], 4.77% (active). The growth in assay [13] was 26.4%; in assay [14], 25.1%; in [15] it was 57.8%; in assay [16], 29.5%; in [17] it was 39.2%; in [18] it was 25.2%. Further, the growth in [19] was 24.1%.

With `COc1ccc(NC2=C(Sc3nc(C)cc(C)n3)C(=O)N(Cc3ccccc3)C2=O)cc1Cl`, the growth in assay [1] is 96.5% [30 µM]; in assay [2], 84.5% [30 µM]; in assay [3], 91.8% [30 µM]; in assay [4], 84.2% [30 µM]; in assay [5] it was 111% [30 µM]; in assay [6], 103% [30 µM]. Further, the growth in assay [7] is 95.7% [30 µM]; in assay [8], 80.4% [30 µM]; in assay [9], 54.6% [30 µM]; in [10] it was 45% [30 µM]; in [11], 63.4% [30 µM]; in assay [12], 39.3% [30 µM]. Further, the growth was 29.3% [30 µM] in [13]; 124% [30 µM] in [14]; 78.6% [30 µM] in assay [15]; 117% [30 µM] in assay [16]; 113% [30 µM] in assay [17]; 92% [30 µM] in assay [18]. In addition, the growth in [20] is -21.7% [30 µM] (active); in [19] it was 63.5% [30 µM].

As for `Cc1ccc(-c2onc3c(=O)[nH]nc(-c4ccccc4)c23)cc1`, the growth in assay [1] was 25.6%; in assay [2] it was 39%; in assay [3], 37.4%; in [4], 47.7%; in assay [5], 55%; in assay [6], 56.9%. The growth in assay [7] was 33.9%; in assay [8], 30%; in assay [9], 20.5%; in assay [10], 26%; in assay [11], 28%; in [12] it was 17.9%. Also, the growth was 36.7% in [13]; 62.3% in assay [14]; 67.3% in [15]; 14.9% in [16]; 52.4% in assay [17]; 7.2% (active) in assay [18]. Besides, the growth in assay [19] was 25.2%.

As for `CC(C)CC1C(=O)N2CCC[C@H]2C2(O)O[C@](NC(=O)C3C=C4c5cccc6[nH]c(Br)c(c56)C[C@H]4N(C)C3)(C(C)C)C(=O)N12` (some centres not stated), the growth in assay [1] was 77.4%; in assay [2], 54.6%; in [3], 40.3%; in assay [4], 36.2%; in assay [5], 54.6%; in assay [6], 43.6%. The growth was 61.1% in assay [7]; 76.5% in assay [8]; 58.3% in [9]; 15.9% in [10]; 28.6% in assay [11]; 11.1% in assay [12]. In addition, the growth in assay [13] is 63.3%; in assay [14] it was 69.6%; in [15] it was 41%; in assay [17], 59%; in assay [18], 61.5%; in assay [20] it was 89.7%. The growth in assay [19] was 57.7%.

Take `Cn1cc(C(=O)c2nc(-c3c[nH]c4ccc(Br)cc34)no2)c2cc(F)ccc21`: the growth in assay [1] was 97.5%; in assay [2] it was 73.2%; in assay [3] it was 92.8%; in assay [4], 68.8%; in assay [5], 115%; in assay [6], 89.6%. Also, the growth in assay [7] was 80.1%; in assay [8], 107%; in assay [9] it was 100%; in assay [10], 94.8%; in assay [11], 101%; in assay [12] it was 99.5%. The growth is 94.6% in assay [13]; 99.3% in [14]; 93.1% in [15]; 61.3% in [17]; 97.2% in assay [18]; 85% in [20]. In [19], the growth is 94.1%.

On to `CCOC(=O)c1csc(NC(=O)COc2cccc(/C=C3\CSc4ccccc4C3=O)c2)n1`, for which the growth in [1] was -49.8% (active); in [2], -36.2% (active); in [3], 74.8%; in assay [4], -35.1% (active); in [5], 68.6%; in [6], 45.5%. Further, the growth was 2.32% (active) in assay [7]; 115% in [8]; -61.3% (active) in assay [9]; -50.9% (active) in assay [10]; -86.4% (active) in assay [11]; -71.2% (active) in [12]. Further, the growth was 20.3% in [13]; 56.4% in assay [14]; 83.6% in assay [15]; 1.28% (active) in assay [17]; -25.7% (active) in assay [18]; -11% (active) in assay [20]. Also, in [19], the growth was 44.1%.

`Cc1ccc2c(C(C[N+](=O)[O-])c3ccccc3)c(-c3ccccc3)[nH]c2c1` (configuration not stated): the growth in assay [1] was 1.05% [9.5 µM] (active); in assay [2] it was 42.3% [9.5 µM]; in assay [3], 42.2% [9.5 µM]; in assay [4] it was 35% [9.5 µM]; in assay [5], 43.7% [9.5 µM]; in assay [6], 36.7% [9.5 µM]. In addition, the growth in [7] was 21.5% [9.5 µM]; in assay [8], -1.59% [9.5 µM] (active); in assay [9], 19.5% [9.5 µM]; in [10] it was 21.2% [9.5 µM]; in [11], 25.4% [9.5 µM]; in assay [12] it was 24.4% [9.5 µM]. In addition, the growth in assay [13] is 29.6% [9.5 µM]; in [14] it was 52.2% [9.5 µM]; in [16] it was 19.3% [9.5 µM]; in [17], 27.4% [9.5 µM]; in [18], 3.85% [9.5 µM] (active); in assay [20] it was 1.97% [9.5 µM] (active). For the same compound, in assay [19], the growth was 10.9% [9.5 µM].

As to `Oc1cccc2ccc(N/N=C/c3cc(CN4CCOCC4)c(O)c4ncccc34)nc12`, the growth in [1] was 25%; in assay [2], 23.4%; in [3], 20.2%; in assay [4], -4.14% (active); in assay [5], 23%; in [6], -29.3% (active). In addition, the growth was 11.5% in [7]; 21.3% in [8]; 16.6% in [9]; 9.34% (active) in [10]; 2.95% (active) in assay [11]; 16.2% in assay [12]. Besides, the growth is 13% in assay [13]; 28.3% in assay [14]; -14.9% (active) in assay [16]; 18.7% in assay [17]; 23.2% in [18]; 2.84% (active) in assay [19].
